For assay [1], the target named is CCAAT/enhancer-binding protein beta (Homo sapiens) (UniProt P17676). Nature of the assay: ATG_C_EBP_CIS: Attagene CIS-FACTORIAL HepG2 Assay for human CCAAT/Enhancer Binding Protein (C/EBP) beta (AID 2282927). Conditions: HepG2 Attagene cis-factorial transcription factor reporter; actives raise or lower the signal. In a few lines:
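Endogenous C/EBPb-driven reporter transcripts measured in transfected human HepG2 cells at 24 h via RT-PCR and capillary electrophoresis of labelled fragments. Activity fitted in both directions relative to DMSO baseline.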

The nature of assay [2]: ATG_CMV_CIS: Attagene CIS-FACTORIAL HepG2 Assay for human CMV (Internal Marker) (AID 2282928).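 Note: endpoint acts as a background internal control marker rather than a target.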 Conditions: HepG2 CMV promoter reporter, transcription factor profiling; actives raise or lower the signal. The method, boiled down:
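CMV internal-marker background readout in transiently transfected HepG2 cells bearing cis-regulated reporter units. Reporter mRNA is measured 24 h after dosing by RT-PCR and capillary electrophoresis, with bidirectional fitting against DMSO.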

A short description of assay [3]: ATG_DR4_LXR_CIS: Attagene CIS-FACTORIAL HepG2 Assay for human Liver X Receptor (LXR), DR4 submotif (AID 2282929). Particulars: HepG2 Attagene DR4 cis-reporter, mRNA transcription; actives raise or lower the signal. In a few lines: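 The endpoint is DR4-element-driven reporter transcripts after 24 h chemical exposure of transfected HepG2 cells. These were measured via RT-PCR and capillary electrophoresis, and gain or loss of signal was fitted relative to DMSO controls.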

The nature of assay [4]: ATG_AP_1_CIS: Attagene CIS-FACTORIAL HepG2 Assay for human Activator Protein 1 (AP-1) (AID 2282931). Particulars: HepG2 Attagene cis-factorial AP-1 reporter mRNA; actives raise or lower the signal. In a few lines:
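Readout is reporter transcript level from endogenous transcription factor activity, quantified by RT-PCR with fluorescent primer extension and capillary electrophoresis. Transiently transfected HepG2 cells, 24 h exposure. Curves fitted both directions versus DMSO.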

The nature of assay [5]: ATG_AP_2_CIS: Attagene CIS-FACTORIAL HepG2 Assay for human Activator Protein 2 (AP-2) (AID 2282932). Particulars: HepG2 AP-2 cis-reporter, Attagene transcription factor profiling; actives raise or lower the signal. In a few lines: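 HepG2, transient MRTU transfection, cis-regulated reporters; 24 h compound exposure; RNA isolated, RT-PCR, 6-FAM labelling, HpaI digest, CE fluorescence. DMSO = negative control/baseline, bidirectional fit.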

Assay [6] can be described thus: ATG_BRE_CIS: Attagene CIS-FACTORIAL HepG2 Assay for human Bone Morphogenetic Protein (BMP) Response Element (BRE) (AID 2282933). Particulars: HepG2 BMP response element reporter, Attagene transcription factor profiling; actives raise or lower the signal. The method, boiled down:
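Transient MRTU transfection of human HepG2 liver cells; 24 h compound treatment; total RNA isolated, reverse-transcribed, PCR-amplified, 6-FAM labelled, HpaI-cut, capillary electrophoresis. DMSO = negative control/baseline, bidirectional fit.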

Assay [7] deals with Retinoic acid receptor alpha (Homo sapiens) (UniProt P10276). Briefly: ATG_DR5_RAR_CIS: Attagene CIS-FACTORIAL HepG2 Assay for human Retinoic Acid Receptor Alpha (RARE), DR5 submotif (AID 2282934).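 For AC50: reporter responds to endogenous RAR alpha beta and gamma in HepG2 not RARA alone.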 Particulars: HepG2 Attagene cis-factorial RARE DR5 reporter, mRNA; actives raise or lower the signal. In a few lines:
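Reporter transcripts from a DR5-regulated unit, measured via RT-PCR plus capillary electrophoresis, reflect endogenous RAR activity in transiently transfected human HepG2 liver cells. Exposure lasted 24 h; gain or loss of signal scored against DMSO.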

Assay [8] deals with Aryl hydrocarbon receptor (Homo sapiens) (UniProt P35869). Nature of the assay: ATG_Ahr_CIS: Attagene CIS-FACTORIAL HepG2 Assay for human Aryl Hydrocarbon Receptor (Ahr) (AID 2282930). Conditions: HepG2 AhR cis-factorial reporter transcription; actives raise or lower the signal. In a few lines:
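Reporter mRNA levels, quantified by RT-PCR and fluorescent capillary electrophoresis, reflect endogenous AhR transcriptional activity in HepG2 cells carrying transfected cis-promoter reporter constructs. Readout at 24 h post-dose; gain or loss fitted against DMSO baseline.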

The nature of assay [9]: ATG_CRE_CIS: Attagene CIS-FACTORIAL HepG2 Assay for human cAMP Responsive Element (CRE) binding protein 3 (AID 2282926). Particulars: HepG2 CRE cis-reporter, Attagene multiplexed mRNA; actives raise or lower the signal. The method, boiled down: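 HepG2 cells transiently transfected with cis-element-driven multiple reporter transcription units; CRE reporter mRNA measured 24 h after dosing by RT-PCR, 6-FAM labelling, HpaI digestion and capillary electrophoresis. Bidirectional fit versus DMSO baseline.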

Outcome and AC50 data for 33 compounds are collected here from PubChem BioAssay (EPA / NIEHS).

More than one record can exist for a structure, and the calls need not agree. Calls of active or inactive are those of the source. Rule for the calls: active = hit-call score of the fitted dose curve at least 0.9, where 1 is the maximum; inactive = score below 0.9.

Sequence of Aryl hydrocarbon receptor (Homo sapiens) (P35869 whole entry, looked up): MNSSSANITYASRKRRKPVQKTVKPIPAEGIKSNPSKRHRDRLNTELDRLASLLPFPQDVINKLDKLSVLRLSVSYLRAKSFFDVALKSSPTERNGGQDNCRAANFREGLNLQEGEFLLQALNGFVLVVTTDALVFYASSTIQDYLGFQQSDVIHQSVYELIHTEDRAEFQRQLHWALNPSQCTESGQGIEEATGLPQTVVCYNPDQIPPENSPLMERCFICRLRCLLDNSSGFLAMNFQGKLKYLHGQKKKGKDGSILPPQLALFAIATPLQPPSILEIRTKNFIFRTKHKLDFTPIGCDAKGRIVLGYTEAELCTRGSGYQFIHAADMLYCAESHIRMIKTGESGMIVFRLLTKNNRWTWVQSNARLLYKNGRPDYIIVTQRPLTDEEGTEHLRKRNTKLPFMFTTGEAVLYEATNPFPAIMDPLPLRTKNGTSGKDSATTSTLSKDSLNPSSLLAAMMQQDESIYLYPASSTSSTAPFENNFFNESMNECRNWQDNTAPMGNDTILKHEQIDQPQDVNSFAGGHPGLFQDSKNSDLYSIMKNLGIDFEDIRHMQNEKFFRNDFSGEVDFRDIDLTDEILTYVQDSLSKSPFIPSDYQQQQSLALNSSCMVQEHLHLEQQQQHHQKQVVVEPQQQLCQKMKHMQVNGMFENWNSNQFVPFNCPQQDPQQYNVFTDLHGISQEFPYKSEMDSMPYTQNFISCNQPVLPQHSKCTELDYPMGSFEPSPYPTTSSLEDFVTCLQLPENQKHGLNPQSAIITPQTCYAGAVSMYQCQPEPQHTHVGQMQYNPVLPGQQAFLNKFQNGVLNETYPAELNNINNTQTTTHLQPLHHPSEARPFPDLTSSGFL
Sequence of Retinoic acid receptor alpha (Homo sapiens) (P10276 whole entry, looked up): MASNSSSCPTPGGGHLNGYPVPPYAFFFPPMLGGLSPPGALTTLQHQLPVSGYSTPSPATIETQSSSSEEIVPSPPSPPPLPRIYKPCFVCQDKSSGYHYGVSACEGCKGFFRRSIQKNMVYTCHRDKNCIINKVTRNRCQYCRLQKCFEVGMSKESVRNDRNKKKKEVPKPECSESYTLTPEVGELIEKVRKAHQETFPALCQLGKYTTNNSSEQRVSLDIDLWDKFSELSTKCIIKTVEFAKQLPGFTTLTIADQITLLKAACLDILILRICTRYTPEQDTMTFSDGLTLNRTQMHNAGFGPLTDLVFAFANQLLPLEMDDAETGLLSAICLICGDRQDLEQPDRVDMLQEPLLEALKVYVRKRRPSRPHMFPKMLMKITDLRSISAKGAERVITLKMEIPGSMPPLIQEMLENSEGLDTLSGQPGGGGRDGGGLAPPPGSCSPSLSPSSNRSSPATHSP
Sequence of CCAAT/enhancer-binding protein beta (Homo sapiens) (P17676 whole entry, looked up, the tested form may be a part): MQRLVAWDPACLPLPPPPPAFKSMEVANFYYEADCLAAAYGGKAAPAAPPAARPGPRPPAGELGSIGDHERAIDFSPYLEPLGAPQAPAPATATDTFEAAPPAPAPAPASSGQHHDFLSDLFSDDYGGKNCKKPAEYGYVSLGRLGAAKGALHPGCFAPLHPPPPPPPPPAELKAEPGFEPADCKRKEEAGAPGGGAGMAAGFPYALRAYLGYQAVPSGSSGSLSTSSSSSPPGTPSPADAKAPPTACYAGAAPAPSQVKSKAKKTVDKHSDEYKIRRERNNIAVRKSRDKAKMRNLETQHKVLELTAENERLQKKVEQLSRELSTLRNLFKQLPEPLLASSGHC

Consider `CCCCOCCOP(=O)(OCCOCCCC)OCCOCCCC`, for which the outcome in assay [1], in assay [2], in assay [3], in assay [4], in assay [5] and in [6] was inactive. Further, the call in assay [7] was inactive.
One may read the AC50 as the concentration at which the activity in the assay is half-maximal. For the compound `CC(=O)c1ccc(-c2ccccc2)cc1`, the outcome in assay [1], in assay [2], in assay [4], in assay [5], in assay [6] and in [7] was inactive. Moreover, the AC50 in assay [8] was 56.5 µM (active).
On to `CC(=O)CCc1ccc2c(c1)OCO2`, for which the outcome in [1], in assay [2], in assay [3], in [8], in [4] and in assay [5] was inactive. Besides, the call in assay [7] was inactive.
Turning to `O=c1ssc(Cl)c1Cl`, the results for the AC50 in assay [1] and in [3] were 53.4 µM (active) and 52.7 µM (active), respectively. Further, the result in assay [2], in assay [8], in assay [4], in assay [5] and in assay [7] was inactive.
Turning to `Oc1ccccc1Br`, the result in assay [1], in assay [2], in [4], in assay [5] and in assay [7] was inactive.
Turning to `O=NN1CCCC1`, the result in assay [1], in assay [2], in [3], in [8], in assay [4] and in [5] was inactive. Moreover, the compound was called inactive in assay [6] and in assay [7].
With `FC(F)(F)c1ccc(Cl)cc1`, the result in assay [9], in assay [1], in [2], in assay [8], in [4] and in [5] was inactive. For the same compound, the compound was called inactive in [6] and in [7].
On to `c1ccc2c(c1)sc1ccccc12`, for which the compound was called inactive in [9], in assay [1], in assay [2], in assay [8], in assay [4] and in assay [5]. In addition, the compound was classed as inactive in assay [6] and in assay [7].
As to `O=C(O)C(F)(F)OC(F)(F)C(F)(F)OC(F)(F)C(=O)O`, the result in [1], in [2], in assay [3], in assay [8], in [4] and in assay [5] was inactive. Further, in assay [7], the outcome was inactive.
As for `CC(Cl)CN(C)C` (centres undefined), the result in assay [9], in assay [1], in [2], in [8], in assay [4] and in assay [5] was inactive. Further, the result in assay [6] and in [7] was inactive.
Turning to `CC1(C)CN=C(NN=C(/C=C/c2ccc(C(F)(F)F)cc2)/C=C/c2ccc(C(F)(F)F)cc2)NC1`, the values for the AC50 in assay [9], in assay [1] and in assay [6] were 8.42 µM (active), 3.09 µM (active) and 16.7 µM (active), respectively. Besides, the compound was classed as inactive in assay [2], in assay [8], in [4], in [5] and in assay [7].
`CCOP(=O)(O)C(N)=O`: the result in [1], in assay [2], in [4], in assay [5], in assay [6] and in assay [7] was inactive.
On to `Oc1ccc(I)cc1`, for which the result in [9], in assay [1], in [2], in assay [4], in [5] and in [7] was inactive.
Consider `CCCCOCC1CO1` (centres undefined), for which the result in assay [1], in [2], in assay [4], in assay [5], in [6] and in assay [7] was inactive.
Consider `N#Cc1cc([N+](=O)[O-])ccc1N`, for which the outcome in assay [1], in assay [2], in [4], in assay [5], in assay [6] and in [7] was inactive. Also, the AC50 in [8] was 2.51 µM (active).
Turning to `Cc1ccc(O)cc1C`, the result in assay [1], in [2], in assay [3], in assay [8], in [5] and in assay [7] was inactive.
For the compound `N#Cc1ccc(O)cc1`, the outcome in [1], in assay [2], in [3], in assay [8], in [4] and in [5] was inactive. For the same compound, the compound was classed as inactive in assay [6] and in assay [7].
As to `O=C(O)C(F)(F)C(F)(F)C(=O)O`, the result in [1], in assay [2], in [8], in assay [4], in assay [5] and in assay [6] was inactive. Besides, the result in assay [7] was inactive.
As to `CCCCc1ccc(O)cc1`, the outcome in [1], in assay [3], in [5], in [6] and in assay [7] was inactive. The AC50 in [2] is 71.4 µM (active); in assay [4] it was 148 µM (active).
Take `Cc1c([N+](=O)[O-])cc2c(c1[N+](=O)[O-])C(C)(C)CC2(C)C`: the outcome in [1], in assay [8], in [4] and in assay [5] was inactive. For the same compound, the AC50 was 100 µM (active) in assay [2] and 2.78 µM (active) in assay [7].
Regarding `COC(=O)C(F)(F)C(F)(F)OC(F)(C(F)(F)F)C(F)(F)OC(F)=C(F)F` (centres undefined), the outcome in assay [1], in assay [2], in [3], in [8], in assay [4] and in assay [5] was inactive. Moreover, in [7], the compound was called inactive. The AC50 is 20.2 µM (active) in assay [3] and 9.89 µM (active) in assay [4].
Take `CCCCC(CC)COP(=O)(Oc1ccccc1)Oc1ccccc1` (centres undefined): the compound was called inactive in [9], in assay [1], in assay [5] and in [7]. Besides, the figures for the AC50 in [2], in [4] and in assay [6] were 35.4 µM (active), 29.5 µM (active) and 21.4 µM (active), respectively.
As for `CCOP(=S)(OCC)SCS(=O)(=O)CC`, the outcome in [1], in assay [2], in assay [3], in assay [8], in assay [4] and in [5] was inactive. In addition, the compound was called inactive in [6] and in [7].
Turning to `Cc1cc(C)c(C(=O)P(=O)(c2ccccc2)c2ccccc2)c(C)c1`, the result in [1], in [2], in assay [4], in [6] and in assay [7] was inactive. The results for the AC50 in assay [3] and in [5] were 11.5 µM (active) and 59.3 µM (active), respectively.
Regarding `CCOC(=O)c1ccccc1N`, the result in assay [1], in [2], in assay [8], in [4], in assay [5] and in assay [7] was inactive.
For `Cn1[nH]nnc1=S`, the compound was classed as inactive in assay [9], in assay [1], in assay [2], in [4], in [5] and in [6]. Also, the result in [7] was inactive.
In the case of `O=S(=O)(F)C(F)(F)C(F)(F)C(F)(F)C(F)(F)C(F)(F)C(F)(F)C(F)(F)C(F)(F)F`, the outcome in assay [1], in assay [2], in [8], in [4], in assay [5] and in [6] was inactive. Further, the call in assay [7] was inactive.
For the compound `CO/N=C(/C(=O)OC)c1ccccc1COc1ccccc1C`, the result in assay [1] and in [5] was inactive. Besides, the AC50 in assay [2] is 23.2 µM (active); in assay [8] it was 22.9 µM (active); in assay [4], 8.54 µM (active); in assay [6] it was 27.7 µM (active); in assay [7], 5.62 µM (active).
As for `OCC(F)(F)OC(F)(F)C(F)(F)OC(F)(F)C(F)(F)OC(F)(F)CO`, the AC50 in [9] was 35.5 µM (active). In addition, the outcome in assay [1], in assay [2], in [4], in assay [5] and in assay [7] was inactive.
As for `CCOP(=S)(OCC)SCn1nnc2ccccc2c1=O`, the result in [9], in [1], in assay [2], in assay [8], in assay [4] and in assay [5] was inactive. In [7], the compound was called inactive. In addition, the AC50 in assay [6] is 173 µM (active).
Regarding `CNC(=O)Oc1ccc(N(C)C)c(C)c1`, the call in assay [9], in assay [1], in [2], in assay [8], in assay [4] and in assay [5] was inactive. For the same compound, the compound was called inactive in assay [7].
As to `NNC(N)=S`, the result in assay [1], in assay [2], in assay [3], in [8], in [4] and in [5] was inactive. In [7], the result was inactive.
With `CC(C)(C)c1ccc(O)cc1`, the outcome in assay [1], in assay [3] and in assay [5] was inactive. Besides, the AC50 in [2] was 100 µM (active).
